Inconclusive results are not listed. The source made the active and inactive calls. Rule for the calls: active = hit-call score of the fitted dose curve at least 0.9, where 1 is the maximum; inconclusive = response in the unintended direction; inactive = score below 0.9.
How the values were obtained:
[1] = molecular target: rat Serotonin, 5-Hydroxytryptamine Receptor (5HT), Non-Selective Binding, Htr1a (gene 24473) (UniProt P19327); assay: NVS_GPCR_r5HT_NonSelective: NovaScreen (NVS) G Protein-Coupled Receptor Assay for rat Serotonin, 5-Hydroxytryptamine Receptor (5HT), Non-Selective Binding (AID 2283295)
Sequence of rat Serotonin, 5-Hydroxytryptamine Receptor (5HT), Non-Selective Binding, Htr1a (gene 24473) (P19327 whole entry, looked up): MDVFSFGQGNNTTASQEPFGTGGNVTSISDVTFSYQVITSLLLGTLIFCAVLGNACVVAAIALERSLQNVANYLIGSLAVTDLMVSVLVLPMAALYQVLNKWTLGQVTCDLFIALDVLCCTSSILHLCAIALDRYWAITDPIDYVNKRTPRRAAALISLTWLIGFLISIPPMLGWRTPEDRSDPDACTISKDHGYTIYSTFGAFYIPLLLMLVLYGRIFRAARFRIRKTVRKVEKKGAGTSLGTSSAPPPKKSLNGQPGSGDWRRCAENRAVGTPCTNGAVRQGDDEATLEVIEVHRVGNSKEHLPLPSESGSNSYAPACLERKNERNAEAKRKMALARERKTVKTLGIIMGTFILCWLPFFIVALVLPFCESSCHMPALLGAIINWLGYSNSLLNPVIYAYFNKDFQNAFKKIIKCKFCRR
How it was run: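 Rat cortex membrane preparation incubated 1 h with radioligand and test chemical; bound radioactivity counted after filtration. Screening began in duplicate at 25 uM with concentration-series follow-up; fitting relative to DMSO.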

[2] = molecular target: rat Adrenergic Receptor, Alpha 2 (Adra2), Non-selective Binding, Adra2a (gene 25083) (UniProt P22909); assay: NVS_GPCR_rAdra2_NonSelective: NovaScreen (NVS) G Protein-Coupled Receptor Assay for rat Adrenergic Receptor, Alpha 2 (Adra2), Non-selective Binding (AID 2283299)
Sequence of rat Adrenergic Receptor, Alpha 2 (Adra2), Non-selective Binding, Adra2a (gene 25083) (P22909 whole entry, looked up): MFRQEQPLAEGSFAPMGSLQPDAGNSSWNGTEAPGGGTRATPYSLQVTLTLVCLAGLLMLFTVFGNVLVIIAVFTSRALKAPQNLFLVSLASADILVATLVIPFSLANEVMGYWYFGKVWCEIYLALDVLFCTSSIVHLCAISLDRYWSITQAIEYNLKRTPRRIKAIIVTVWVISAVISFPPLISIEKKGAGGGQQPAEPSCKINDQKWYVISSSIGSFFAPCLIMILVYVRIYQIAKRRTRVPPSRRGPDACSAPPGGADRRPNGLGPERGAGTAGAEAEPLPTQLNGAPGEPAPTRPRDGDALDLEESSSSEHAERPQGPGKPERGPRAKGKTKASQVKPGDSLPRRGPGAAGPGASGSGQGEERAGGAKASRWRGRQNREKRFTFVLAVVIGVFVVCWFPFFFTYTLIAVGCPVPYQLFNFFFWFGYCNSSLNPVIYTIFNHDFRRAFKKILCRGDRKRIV
How it was run: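 Filter-based scintillation counting of radioligand binding to rat cortical membrane receptors, measured 1.25 hours post-dosing; loss of signal versus DMSO indicates displacement. Initial single-concentration duplicate at 25 uM, then concentration series.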

Adra2b (gene 24174) = Adra2b (gene 24174) (UniProt P19328); assay: NVS_GPCR_rmAdra2B: NovaScreen (NVS) G Protein-Coupled Receptor Assay for hybird cells Adrenergic, Alpha 2B Receptor (Adra2B) (AID 2283306)
Sequence of Adra2b (gene 24174) (P19328 whole entry, looked up): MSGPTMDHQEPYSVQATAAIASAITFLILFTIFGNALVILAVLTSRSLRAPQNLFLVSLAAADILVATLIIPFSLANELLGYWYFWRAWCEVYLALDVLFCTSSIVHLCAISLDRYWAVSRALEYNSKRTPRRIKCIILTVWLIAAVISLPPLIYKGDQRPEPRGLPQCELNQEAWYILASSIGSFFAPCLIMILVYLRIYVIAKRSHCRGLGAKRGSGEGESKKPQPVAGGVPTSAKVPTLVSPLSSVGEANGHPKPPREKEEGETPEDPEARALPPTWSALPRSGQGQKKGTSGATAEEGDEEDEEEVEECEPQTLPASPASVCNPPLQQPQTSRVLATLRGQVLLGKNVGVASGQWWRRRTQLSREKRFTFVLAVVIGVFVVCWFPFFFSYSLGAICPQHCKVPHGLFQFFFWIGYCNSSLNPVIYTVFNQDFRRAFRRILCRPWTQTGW
How it was run: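 Compounds screened first at 25 uM in duplicate, with actives followed up in concentration-response; specific radioligand displacement from hybrid neuroglioma/blastoma cell membrane preparations measured by filter scintillation counting after 1 h, normalized to DMSO.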

[3] = molecular target: rat Gamma-Aminobutyric Acid Type B Receptor (GABBR), Gabbr1 (gene 81657) (UniProt Q9Z0U4); assay: NVS_GPCR_rGABBR: NovaScreen (NVS) G Protein-Coupled Receptor Assay for rat Gamma-Aminobutyric Acid Type B Receptor (GABBR) (AID 2283301)
How it was run: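 Rat cortical membrane preparation, competitive radioligand binding for 1 h with filtration and scintillation readout. Actives from duplicate single-point 25 uM screening proceeded to concentration series with 50 uM top concentration.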

[4] = molecular target: guinea pig Serotonin, 5-Hydroxytryptamine Receptor 4 (5HT4), HTR4 (gene 100135548) (UniProt O70528); assay: NVS_GPCR_g5HT4: NovaScreen (NVS) G Protein-Coupled Receptor Assay for guinea pig Serotonin, 5-Hydroxytryptamine Receptor 4 (5HT4) (AID 2283294)
Sequence of guinea pig Serotonin, 5-Hydroxytryptamine Receptor 4 (5HT4), HTR4 (gene 100135548) (O70528 whole entry, looked up): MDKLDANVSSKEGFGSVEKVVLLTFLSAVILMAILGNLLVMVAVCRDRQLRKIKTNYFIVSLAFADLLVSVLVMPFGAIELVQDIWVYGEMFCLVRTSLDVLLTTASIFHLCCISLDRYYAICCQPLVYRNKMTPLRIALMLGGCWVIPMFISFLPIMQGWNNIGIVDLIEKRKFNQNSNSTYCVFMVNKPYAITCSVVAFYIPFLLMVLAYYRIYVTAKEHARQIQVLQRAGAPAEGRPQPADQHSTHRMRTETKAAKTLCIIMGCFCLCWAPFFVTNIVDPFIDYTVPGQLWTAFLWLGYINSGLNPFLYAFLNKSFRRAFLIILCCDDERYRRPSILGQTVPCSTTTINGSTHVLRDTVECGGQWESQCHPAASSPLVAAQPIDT
How it was run: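 Compounds first screened in duplicate at 25 uM, actives followed up in concentration series. Binding measured as displacement of specific radioligand from guinea pig striatal membranes, 1 h, filter-based scintillation read-out versus DMSO baseline.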

[5] = molecular target: rat Adrenergic, Alpha 1A Receptor (Adra1A), Adra1a (gene 29412) (UniProt P43140); assay: NVS_GPCR_rAdra1A: NovaScreen (NVS) G Protein-Coupled Receptor Assay for rat Adrenergic, Alpha 1A Receptor (Adra1A) (AID 2283296)
Sequence of rat Adrenergic, Alpha 1A Receptor (Adra1A), Adra1a (gene 29412) (P43140 whole entry, looked up): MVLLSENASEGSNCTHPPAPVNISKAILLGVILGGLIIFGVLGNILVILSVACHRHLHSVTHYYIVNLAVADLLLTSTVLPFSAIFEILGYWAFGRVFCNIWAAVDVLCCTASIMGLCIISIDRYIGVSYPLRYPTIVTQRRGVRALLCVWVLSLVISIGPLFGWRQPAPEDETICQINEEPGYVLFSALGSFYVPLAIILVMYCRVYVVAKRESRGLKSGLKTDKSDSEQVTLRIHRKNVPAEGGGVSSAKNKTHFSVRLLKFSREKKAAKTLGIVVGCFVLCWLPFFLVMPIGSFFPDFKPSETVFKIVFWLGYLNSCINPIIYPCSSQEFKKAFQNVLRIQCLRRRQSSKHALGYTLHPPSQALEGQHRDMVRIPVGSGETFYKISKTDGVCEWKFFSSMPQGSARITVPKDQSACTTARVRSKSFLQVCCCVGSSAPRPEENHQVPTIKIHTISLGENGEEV
How it was run: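 Filter radiodetection after 1 h competitive binding on CEC-pretreated rat cortical membranes. Duplicate single-point screening at 25 uM; active chemicals retested across concentration series.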

[6] = test system: rat Adrenergic, Alpha 1B Receptor (Adra1B), gene 24173; assay: NVS_GPCR_rAdra1B: NovaScreen (NVS) G Protein-Coupled Receptor Assay for rat Adrenergic, Alpha 1B Receptor (Adra1B) (AID 2283297)
How it was run: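 Filter-binding radioligand competition on membranes from rat liver, read after 1 h by scintillation counting. Single-concentration duplicate screen at 25 uM, followed by concentration-response on actives, normalised to DMSO.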

[7] = molecular target: rat Neurokinin-1 Receptor (NK1), Tacr1 (gene 24807) (UniProt P14600); assay: NVS_GPCR_rNK1: NovaScreen (NVS) G Protein-Coupled Receptor Assay for rat Neurokinin-1 Receptor (NK1) (AID 2283309)
Sequence of rat Neurokinin-1 Receptor (NK1), Tacr1 (gene 24807) (P14600 whole entry, looked up): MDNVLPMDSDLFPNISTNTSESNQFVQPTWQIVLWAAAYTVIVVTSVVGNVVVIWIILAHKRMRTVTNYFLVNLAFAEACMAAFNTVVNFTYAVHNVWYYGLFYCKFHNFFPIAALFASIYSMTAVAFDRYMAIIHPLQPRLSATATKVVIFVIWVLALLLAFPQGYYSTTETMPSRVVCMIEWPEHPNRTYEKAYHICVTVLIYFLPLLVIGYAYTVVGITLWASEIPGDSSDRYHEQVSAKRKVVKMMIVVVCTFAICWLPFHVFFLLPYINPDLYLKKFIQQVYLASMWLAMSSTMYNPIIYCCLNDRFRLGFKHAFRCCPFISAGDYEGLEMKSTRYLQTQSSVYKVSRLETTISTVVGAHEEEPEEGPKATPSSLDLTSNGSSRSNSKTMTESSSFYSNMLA
How it was run: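 Competitive radioligand binding to NK1 in rat submaxillary membranes, 1 h incubation, filtration and scintillation read-out. Compounds first screened at 25 uM in duplicate, then concentration-response for actives; signal loss relative to DMSO.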

[8] = molecular target: human Neonicotinoid receptor (NNR), CHRNA2 (gene 1135) (UniProt Q15822); assay: NVS_LGIC_hNNR_NBungSens: NovaScreen (NVS) Ligand-Gated Ion Channel Assay for human Neonicotinoid receptor (NNR) (AID 2283313)
How it was run: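 Compounds first screened in duplicate at 25 uM, then actives re-tested in single-replicate dose series up to 50 uM. Binding measured as displacement of specific radioligand from neuroblastoma membrane receptors after 2 h, scintillation read on filters.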

[9] = molecular target: mouse Cholecystokinin, CCK2 Receptor (CCKB), Cckbr (gene 12426) (UniProt P56481); assay: NVS_GPCR_mCKKBCentral: NovaScreen (NVS) G Protein-Coupled Receptor Assay for mouse Cholecystokinin, CCK2 Receptor (CCKB) (AID 2283293)
Sequence of mouse Cholecystokinin, CCK2 Receptor (CCKB), Cckbr (gene 12426) (P56481 whole entry, looked up): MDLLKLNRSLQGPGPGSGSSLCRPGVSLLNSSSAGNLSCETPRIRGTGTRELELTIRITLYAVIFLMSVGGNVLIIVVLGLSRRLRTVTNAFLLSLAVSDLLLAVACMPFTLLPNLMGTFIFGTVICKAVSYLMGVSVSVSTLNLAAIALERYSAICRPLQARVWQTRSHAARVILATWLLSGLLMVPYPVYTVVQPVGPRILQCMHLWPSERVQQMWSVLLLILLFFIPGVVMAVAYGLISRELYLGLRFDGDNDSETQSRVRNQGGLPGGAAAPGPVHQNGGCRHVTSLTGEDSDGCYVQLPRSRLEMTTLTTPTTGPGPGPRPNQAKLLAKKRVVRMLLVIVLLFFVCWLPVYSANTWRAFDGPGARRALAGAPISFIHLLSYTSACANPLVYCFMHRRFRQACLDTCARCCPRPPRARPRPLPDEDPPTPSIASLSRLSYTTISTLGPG
How it was run: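 Mouse forebrain membrane preparation incubated 2 h with chemical and radioligand; bound radioactivity counted after filtration. Single-concentration duplicate screen at 25 uM, then concentration series to 50 uM max for hits, DMSO as baseline.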

[10] = molecular target: guinea pig Bradykinin Receptor B2 (BK2), BDKRB2 (gene 100135486) (UniProt O70526); assay: NVS_GPCR_gBK2: NovaScreen (NVS) G Protein-Coupled Receptor Assay for guinea pig Bradykinin Receptor B2 (BK2) (AID 2283292)
How it was run: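 Guinea pig ileum membrane preparation incubated 1 h with radioligand and test chemical; bound counts measured after filtration. Primary duplicate screening at 25 uM, then singleton concentration series with a 50 uM top dose; DMSO as baseline.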

[11] = molecular target: rat Adrenergic Receptor, Beta (Adrb), Non-selective Binding, Adrb1 (gene 24925) (UniProt P18090); assay: NVS_GPCR_rAdrb_NonSelective: NovaScreen (NVS) G Protein-Coupled Receptor Assay for rat Adrenergic Receptor, Beta (Adrb), Non-selective Binding (AID 2283298)
How it was run: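 Rat cortical membranes incubated 1 h with beta-adrenergic radioligand and test chemical; bound ligand measured by filtration and scintillation counting. Screen at 25 uM duplicate, then concentration series with 50 uM maximum; loss of signal versus DMSO.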

[12] = molecular target: rat Corticotropin Releasing Factor Receptor (CRF), Crhr1 (gene 58959) (UniProt P35353); assay: NVS_GPCR_rCRF: NovaScreen (NVS) G Protein-Coupled Receptor Assay for rat Corticotropin Releasing Factor Receptor (CRF) (AID 2283300)
How it was run: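 Single-concentration (25 uM, duplicate) radioligand binding on rat cortical membrane preparations, counted by scintillation after 2 h. Activity scored as signal loss relative to DMSO negative control.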

[13] = molecular target: rat Histamine Receptor (H3), Hrh3 (gene 85268) (UniProt Q9QYN8); assay: NVS_GPCR_rH3: NovaScreen (NVS) G Protein-Coupled Receptor Assay for rat Histamine Receptor (H3) (AID 2283303)
Sequence of rat Histamine Receptor (H3), Hrh3 (gene 85268) (Q9QYN8 whole entry, looked up): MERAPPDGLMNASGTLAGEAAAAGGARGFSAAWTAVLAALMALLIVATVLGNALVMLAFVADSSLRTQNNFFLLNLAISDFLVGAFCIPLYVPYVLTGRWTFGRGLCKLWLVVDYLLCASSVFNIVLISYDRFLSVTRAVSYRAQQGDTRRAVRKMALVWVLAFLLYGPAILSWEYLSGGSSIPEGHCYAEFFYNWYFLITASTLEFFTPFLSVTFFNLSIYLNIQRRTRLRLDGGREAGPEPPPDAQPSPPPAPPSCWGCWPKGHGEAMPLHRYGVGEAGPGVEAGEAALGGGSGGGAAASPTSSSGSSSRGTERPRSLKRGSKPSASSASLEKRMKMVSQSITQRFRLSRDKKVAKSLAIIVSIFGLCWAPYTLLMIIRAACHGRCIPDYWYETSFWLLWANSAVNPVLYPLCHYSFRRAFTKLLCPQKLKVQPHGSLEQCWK
How it was run: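 Filter-binding radioligand competition on rat forebrain membranes, 1 h incubation; compounds screened at 25 µM in duplicate and followed in concentration series to 50 µM, loss of bound signal vs DMSO.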

[14] = molecular target: Metabotropic glutamate receptor 1 (Rattus norvegicus) (UniProt P23385); assay: NVS_GPCR_rmMGluR1: NovaScreen (NVS) G Protein-Coupled Receptor Assay for rat Glutamate Metabotropic Receptor 1 (MGluR1) (AID 2283305)
How it was run: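 Binding to native receptor from rat cerebellum extract, measured as displacement of a radioligand (scintillation counting, filter separation) after 1 hour. Compounds tested at 25 uM in duplicate, then titrated to a 50 uM maximum.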

[15] = molecular target: rat Glutamate Metabotropic Receptor 5 (MGluR5), Grm5 (gene 24418) (UniProt P31424); assay: NVS_GPCR_rmMGluR5: NovaScreen (NVS) G Protein-Coupled Receptor Assay for rat Glutamate Metabotropic Receptor 5 (MGluR5) (AID 2283307)
How it was run: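 Compounds first screened in duplicate at 25 uM, then in concentration series up to 50 uM if over threshold. Radioligand displacement on rat whole-brain membranes, filtration and scintillation counting after 1.5 h; binding loss relative to DMSO.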

[16] = molecular target: rat Neurotensin Receptor (NTS), Ntsr1 (gene 366274) (UniProt P20789); assay: NVS_GPCR_rNTS: NovaScreen (NVS) G Protein-Coupled Receptor Assay for rat Neurotensin Receptor (NTS) (AID 2283308)
How it was run: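 Single-point duplicates at 25 uM, then concentration series to 50 uM max for hits, measured radioligand displacement on rat forebrain membrane preparations. Bound label counted by filtration scintillation at 1 h; signal loss relative to DMSO fitted.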

[17] = molecular target: rat Neurokinin-3 Receptor (NK3), Tacr3 (gene 24808) (UniProt P16177); assay: NVS_GPCR_rNK3: NovaScreen (NVS) G Protein-Coupled Receptor Assay for rat Neurokinin-3 Receptor (NK3) (AID 2283310)
Sequence of rat Neurokinin-3 Receptor (NK3), Tacr3 (gene 24808) (P16177 whole entry, looked up): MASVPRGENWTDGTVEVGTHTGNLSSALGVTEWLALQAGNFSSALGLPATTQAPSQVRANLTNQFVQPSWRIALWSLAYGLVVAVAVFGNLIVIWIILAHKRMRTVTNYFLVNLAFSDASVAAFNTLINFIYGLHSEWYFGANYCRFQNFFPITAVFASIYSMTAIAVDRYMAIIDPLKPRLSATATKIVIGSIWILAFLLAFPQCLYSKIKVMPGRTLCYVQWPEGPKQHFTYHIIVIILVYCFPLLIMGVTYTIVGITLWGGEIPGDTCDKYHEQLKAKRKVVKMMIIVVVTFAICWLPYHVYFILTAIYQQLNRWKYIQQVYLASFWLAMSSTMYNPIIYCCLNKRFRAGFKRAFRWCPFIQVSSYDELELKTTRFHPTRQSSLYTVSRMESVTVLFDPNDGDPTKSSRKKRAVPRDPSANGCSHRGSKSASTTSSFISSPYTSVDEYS
How it was run: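 Filter-based radioligand displacement on rat cortex membrane preparations, read by scintillation 2 h post-dose. Chemicals first tested in duplicate at 25 uM; actives followed up in concentration series with a 50 uM maximum.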

[18] = molecular target: rat Opioid Receptor, Non-selective Sodium (Na+) Binding, Oprm1 (gene 25601) (UniProt P33535); assay: NVS_GPCR_rOpiate_NonSelectiveNa: NovaScreen (NVS) G Protein-Coupled Receptor Assay for rat Opioid Receptor, Non-selective Sodium (Na+) Binding (AID 2283311)
Sequence of rat Opioid Receptor, Non-selective Sodium (Na+) Binding, Oprm1 (gene 25601) (P33535 whole entry, looked up): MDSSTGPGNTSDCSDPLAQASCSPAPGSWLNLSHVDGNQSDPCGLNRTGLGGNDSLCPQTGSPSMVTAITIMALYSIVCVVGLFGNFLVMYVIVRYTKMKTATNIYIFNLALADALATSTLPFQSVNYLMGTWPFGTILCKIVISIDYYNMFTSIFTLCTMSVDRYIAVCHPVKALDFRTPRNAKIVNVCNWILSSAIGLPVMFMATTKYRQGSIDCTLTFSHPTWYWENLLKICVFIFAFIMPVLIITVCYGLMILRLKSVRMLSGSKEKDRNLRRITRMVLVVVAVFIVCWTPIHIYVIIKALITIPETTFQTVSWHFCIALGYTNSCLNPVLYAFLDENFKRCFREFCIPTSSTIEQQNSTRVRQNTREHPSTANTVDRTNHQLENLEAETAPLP
How it was run: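 Filtration radioligand binding on rat forebrain membrane preparations, read 1.5 h after dosing. Single-concentration 25 µM primary screen in duplicate, followed by singleton concentration series to 50 µM max for actives; DMSO baseline.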

[19] = molecular target: rat Somatostatin Receptor (SST), Sstr1 (gene 25033) (UniProt P28646); assay: NVS_GPCR_rSST: NovaScreen (NVS) G Protein-Coupled Receptor Assay for rat Somatostatin Receptor (SST) (AID 2283314)
Sequence of rat Somatostatin Receptor (SST), Sstr1 (gene 25033) (P28646 whole entry, looked up): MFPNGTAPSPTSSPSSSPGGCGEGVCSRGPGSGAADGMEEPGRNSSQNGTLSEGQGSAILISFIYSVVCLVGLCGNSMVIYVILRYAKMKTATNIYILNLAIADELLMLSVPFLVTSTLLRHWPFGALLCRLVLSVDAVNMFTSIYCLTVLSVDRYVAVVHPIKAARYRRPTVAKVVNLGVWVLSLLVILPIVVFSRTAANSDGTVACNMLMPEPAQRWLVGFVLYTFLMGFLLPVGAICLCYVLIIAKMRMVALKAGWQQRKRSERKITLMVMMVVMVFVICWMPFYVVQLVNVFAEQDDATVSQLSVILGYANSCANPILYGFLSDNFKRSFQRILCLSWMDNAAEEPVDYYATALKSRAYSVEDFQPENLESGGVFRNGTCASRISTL
How it was run: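 Single-concentration duplicate screen (25 uM), then concentration-response up to 50 uM for chemicals passing a threshold such as 30% inhibition. Membranes came from rat forebrain. Binding was measured 1 h post-dose by filter radiodetection and scintillation, relative to DMSO.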

Measured: AC50

CCC(=O)C(CC(C)N(C)C)(c1ccccc1)c1ccccc1 (centres undefined)
active: [1] 7.26 µM | [2] 12 µM | Adra2b (gene 24174) 6.79 µM

O=C1C2(Cl)C3(Cl)C4(Cl)C(Cl)(Cl)C5(Cl)C3(Cl)C1(Cl)C5(Cl)C24Cl (centres undefined)
inactive: [3]

CCN1CCC2(CC1)COc1cc3c(cc12)N(C(=O)c1ccc(-c2ccc(-c4nnc(C)o4)cc2C)cc1)CC3
active: [4] 2.96 µM | [1] 23.4 µM | [5] 16.4 µM | [6] 10.9 µM | [2] 18.6 µM | Adra2b (gene 24174) 10.1 µM | [7] 10.7 µM | [8] 5.41 µM

CC(C)(C)CC(C)(C)c1ccc(O)cc1
inactive: [9]

O=[N+]([O-])c1ccc(O)c([N+](=O)[O-])c1
active: [9] 25 µM

COc1cc(-c2ccc(N)c(OC)c2)ccc1N
active: Adra2b (gene 24174) 15.5 µM

O=C(Nc1ccc2[nH]ccc2c1)c1cc2cc(F)ccc2n1Cc1cccc(F)c1
inactive: [10]

C=C(C)C(=O)[O][Sn]([CH2]CCC)([CH2]CCC)[CH2]CCC
active: [10] 12 µM | [9] 2.88 µM | [4] 2.78 µM | [1] 13.8 µM | [5] 13 µM | [6] 4.59 µM | [11] 20.5 µM | [2] 3.25 µM | [13] 25 µM | [14] 4.13 µM | Adra2b (gene 24174) 3.08 µM | [15] 18.1 µM | [17] 1.4 µM | [18] 8.6 µM | [19] 12.8 µM
inactive: [12] | [16]

CC(=O)[O][Hg][c]1ccccc1
inactive: [15]
active: [9] 25 µM | [4] 14.2 µM | [1] 19.8 µM | [5] 25 µM | [6] 3.43 µM | [2] 3.96 µM | [3] 38.5 µM | [13] 40.2 µM | [14] 10.8 µM | Adra2b (gene 24174) 11.9 µM | [17] 16.8 µM | [18] 30 µM | [19] 5.92 µM

C[C@@H]1C[C@@H]([C@H](O)CC2CC(=O)NC(=O)C2)C(=O)[C@@H](C)C1
inactive: [7]

Cc1ccccc1N
active: [19] 10.8 µM
